In all, about 5,500 compounds went through this assay and about 2,000 (36%) were called active. About 18% were inconclusive and are not listed. No stated cut-off is given here; in the data, active means normalized growth mostly below about 0.91 (no sharp cut-off); inconclusive means no clear call, values can overlap the other calls; inactive means mostly above about 0.92. The list shows a part of the results.
Test: chemical genetic growth profiling, strain panel (AID 1159580);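 further: tested at 20 µM; growth read once vehicle control cultures reached saturation at 30 °C; 1 = growth at the plate median or of vehicle wells; lower values mean less growth of the strain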
Conditions: growth OD

Measured: normalized growth

CCC(=O)O[C@H]1[C@H](O[C@@H]2[C@@H](C)[C@H](O[C@H]3C[C@@](C)(OC)[C@@H](O)[C@H](C)O3)[C@@H](C)C(=O)O[C@H](CC)[C@@](C)(O)[C@H](O)[C@@H](C)C(=O)[C@H](C)C[C@@]2(C)O)O[C@H](C)C[C@@H]1N(C)C
inactive: S. cerevisiae deletion strains, locus YJR066W, strain TOR1, active compounds read low 0.852 | S. cerevisiae deletion strains, locus YKL009W, strain mrt4, active compounds read low 0.932 | S. cerevisiae deletion strains, locus YKL068W, active compounds read low 1.04 | S. cerevisiae deletion strains, locus YKL085W, strain MDH1 (second series), active compounds read low 1 | S. cerevisiae deletion strains, locus YKL085W, strain MDH1, active compounds read low 1 | S. cerevisiae deletion strains, locus YKL160W, strain elf1, active compounds read low 0.924 | S. cerevisiae deletion strains, locus YKL190W, strain CNB1, active compounds read low 1.01 | S. cerevisiae deletion strains, locus YKR026C, strain gcn3, active compounds read low 1.03 | S. cerevisiae deletion strains, locus YKR091W, strain srl3, active compounds read low 1.02 | S. cerevisiae deletion strains, locus YLL026W, active compounds read low 0.942 | S. cerevisiae deletion strains, locus YLL041C, strain sdh2, active compounds read low 1 | S. cerevisiae deletion strains, locus YLR039C, strain RIC1, active compounds read low 0.865 | S. cerevisiae deletion strains, locus YLR058C, strain SHM2, active compounds read low 0.968 | S. cerevisiae deletion strains, locus YLR102C, strain apc9, active compounds read low 1.01 | S. cerevisiae deletion strains, locus YLR113W, strain HOG1, active compounds read low 1.02 | S. cerevisiae deletion strains, locus YLR262C, strain YPT6 (second series), active compounds read low 1.03 | S. cerevisiae deletion strains, locus YLR262C, strain YPT6, active compounds read low 0.882 | S. cerevisiae deletion strains, locus YLR268W, strain sec22, active compounds read low 0.988 | S. cerevisiae deletion strains, locus YLR330W, strain CHS5, active compounds read low 0.937 | S. cerevisiae deletion strains, locus YLR342W, strain FKS1 (second series), active compounds read low 1.05 | S. cerevisiae deletion strains, locus YLR342W, strain FKS1, active compounds read low 1.05 | S. cerevisiae deletion strains, locus YLR370C, strain arc18, active compounds read low 1 | S. cerevisiae deletion strains, locus YLR371W, strain rom2, active compounds read low 0.935 | S. cerevisiae deletion strains, locus YLR384C, strain iki3, active compounds read low 1.02 | S. cerevisiae deletion strains, locus YML016C, strain PPZ1, active compounds read low 1 | S. cerevisiae deletion strains, locus YML032C, strain rad52, active compounds read low 0.946 | S. cerevisiae deletion strains, locus YML124C, strain tub3, active compounds read low 1.02 | S. cerevisiae deletion strains, locus YMR058W, strain fet3, active compounds read low 0.961 | S. cerevisiae deletion strains, locus YMR078C, strain ctf18, active compounds read low 0.988 | S. cerevisiae deletion strains, locus YMR129W, active compounds read low 1 | S. cerevisiae deletion strains, locus YMR223W, strain ubp8, active compounds read low 0.982 | S. cerevisiae deletion strains, locus YMR231W, strain pep5, active compounds read low 0.984 | S. cerevisiae deletion strains, locus YMR263W, strain SAP30, active compounds read low 0.943 | S. cerevisiae deletion strains, locus YNL067W, strain RPL9B, active compounds read low 0.948 | S. cerevisiae deletion strains, locus YNL128W, strain TEP1, active compounds read low 0.985 | S. cerevisiae deletion strains, locus YNL183C, strain NPR1, active compounds read low 0.857 | S. cerevisiae deletion strains, locus YNL209W, strain ssb2, active compounds read low 0.992 | S. cerevisiae deletion strains, locus YNL250W, strain rad50, active compounds read low 1.03 | S. cerevisiae deletion strains, locus YNL271C, strain bni1, active compounds read low 1.01 | S. cerevisiae deletion strains, locus YNL298W, strain CLA4, active compounds read low 0.952 | S. cerevisiae deletion strains, locus YNL322C, strain KRE1 (second series), active compounds read low 0.943 | S. cerevisiae deletion strains, locus YNR049C, strain mso1, active compounds read low 1.01 | S. cerevisiae deletion strains, locus YNR052C, strain pop2, active compounds read low 1 | S. cerevisiae deletion strains, locus YOL006C, strain TOP1, active compounds read low 0.689 | S. cerevisiae deletion strains, locus YOL012C, strain htz1 0.653 | S. cerevisiae deletion strains, locus YOL147C, strain pex11, active compounds read low 0.977 | S. cerevisiae deletion strains, locus YOR061W, strain CKA2, active compounds read low 1.01 | S. cerevisiae deletion strains, locus YOR069W, strain VPS5, active compounds read low 1 | S. cerevisiae deletion strains, locus YOR070C, strain gyp1, active compounds read low 0.93 | S. cerevisiae deletion strains, locus YOR080W, strain dia2, active compounds read low 0.977 | S. cerevisiae deletion strains, locus YOR136W, strain idh2, active compounds read low 0.978 | S. cerevisiae deletion strains, locus YOR144C, strain elg1, active compounds read low 1.01 | S. cerevisiae deletion strains, locus YOR184W, strain ser1, active compounds read low 0.936 | S. cerevisiae deletion strains, locus YOR231W, strain MKK1, active compounds read low 0.879 | S. cerevisiae deletion strains, locus YOR265W, strain rbl2, active compounds read low 0.982 | S. cerevisiae deletion strains, locus YOR316C, strain cot1, active compounds read low 1.01 | S. cerevisiae deletion strains, locus YPL051W, strain arl3, active compounds read low 0.921 | S. cerevisiae deletion strains, locus YPL055C, strain LGE1, active compounds read low 0.894 | S. cerevisiae deletion strains, locus YPL106C, strain sse1, active compounds read low 1.06 | S. cerevisiae deletion strains, locus YPL256C, strain CLN2, active compounds read low 0.953 | S. cerevisiae deletion strains, locus YPR119W, strain clb2, active compounds read low 1.02 | S. cerevisiae deletion strains, locus YPR141C, strain kar3, active compounds read low 1.06 | S. cerevisiae deletion strains, locus YPR167C, strain met16, active compounds read low 0.994 | S. cerevisiae deletion strains, strain wtn01, active compounds read low 0.968 | S. cerevisiae strains, strain wild type, active compounds read low 0.974
active: S. cerevisiae deletion strains, locus YKR001C, strain vps1, active compounds read low 0.648 | S. cerevisiae deletion strains, locus YLL001W, strain dnm1, active compounds read low 0.87 | S. cerevisiae deletion strains, locus YLR027C, strain aat2, active compounds read low 0.893 | S. cerevisiae deletion strains, locus YLR221C, strain rsa3, active compounds read low 0.796 | S. cerevisiae deletion strains, locus YLR258W, strain gsy2, active compounds read low 0.902 | S. cerevisiae deletion strains, locus YLR320W, strain mms22, active compounds read low 0.596 | S. cerevisiae deletion strains, locus YLR357W, strain rsc2, active compounds read low 0.759 | S. cerevisiae deletion strains, locus YLR418C, strain cdc73, active compounds read low 0.615 | S. cerevisiae deletion strains, locus YML120C, strain ndi1, active compounds read low 0.905 | S. cerevisiae deletion strains, locus YMR125W, strain sto1, active compounds read low 0.765 | S. cerevisiae deletion strains, locus YMR205C, strain PFK2, active compounds read low 0.8 | S. cerevisiae deletion strains, locus YMR307W, strain GAS1, active compounds read low 0.463 | S. cerevisiae deletion strains, locus YNL071W, strain lat1, active compounds read low 0.309 | S. cerevisiae deletion strains, locus YNL233W, strain BNI4, active compounds read low 0.853 | S. cerevisiae deletion strains, locus YNL248C, strain rpa49, active compounds read low 0.776 | S. cerevisiae deletion strains, locus YNL307C, strain MCK1, active compounds read low 0.4 | S. cerevisiae deletion strains, locus YOR001W, strain rrp6, active compounds read low 0.861 | S. cerevisiae deletion strains, locus YOR083W, strain WHI5, active compounds read low 0.829 | S. cerevisiae deletion strains, locus YOR106W, strain vam3, active compounds read low 0.75 | S. cerevisiae deletion strains, locus YOR270C, strain vph1, active compounds read low 0.3 | S. cerevisiae deletion strains, locus YOR290C, strain snf2, active compounds read low 0.786 | S. cerevisiae deletion strains, locus YPL078C, strain atp4, active compounds read low 0.635 | S. cerevisiae deletion strains, locus YPL240C, strain hsp82, active compounds read low 0.904 | S. cerevisiae deletion strains, locus YPR163C, strain tif3, active compounds read low 0.829
